# Results: ChEMBL document CHEMBL4513216, “Probing the Open Global Health Chemical Diversity Library for Multistage-Active Starting Points for Next-Generation Antimalarials” (ACS Infect Dis, 2020)
# Out of some 69,000 compounds screened, about 8,600 (12%) showed an effect of 50% or more. The entries come from a sample that favours strong results as a whole.
# Tested on: Plasmodium berghei
# Assay: Screen against P. berghei liver stage (PbLuc), transformed with Luciferase, at 10uM
# Type: functional, HepG2
# Conditions: tested at 10 uM
row,Compound,INHIBITION
1,COCCn1ccc2c(C(=O)NC3CN4CCC3CC4)cccc21 (stereo not given),63.8%
2,CC(C)n1ncc2cc(NC(=O)N3CCC(CO)CC3)cnc21,29.7%
3,CCc1ccc(NC(=O)Nc2c(O)oc3ccccc3c2=O)cc1,-11.4%
4,CC(C)c1cc(C(=O)N2CCCC(c3cc(=O)nc4n3CCC4)C2)no1 (stereo not given),18.4%
5,CCc1cc(CN(C)C(=O)c2cnon2)on1,-40.6%
6,CC(CN1CCOCC1)n1cncc1-c1ccc2c(c1)CCCN2C (stereo not given),-16%
7,COC(C)c1cccc(NCc2cccc(O)c2)c1 (stereo not given),-52.4%
8,Cc1ncc(CNC2CC(=O)N(CCc3cccc(Cl)c3)C2)n1C (stereo not given),60.5%
9,N#CC1(c2ccccc2)CCN(C(=O)CN2C(=O)CCNC2=O)CC1,30.1%
10,Cc1noc(C)c1S(=O)(=O)N1CCC(n2cccn2)CC1,-25.4%
11,Cc1oc(C(=O)O)cc1S(=O)(=O)Nc1cc(Br)ccc1Cl,38.8%
12,COCCN1CCCC12CCN(C(=O)CC1CCCC1)CC2,32.4%
13,CC(C)NC(=O)c1cc2c(s1)CCN2C(=O)CN(C)C,8.67%
14,O=C(O)C1(Cc2ccccc2F)CCCN(c2ncnc3[nH]ccc23)C1 (stereo not given),23.5%
15,O=C([C@H]1CC[C@@H]2[C@@H](CCN2c2ncccn2)O1)N1CCCCO1,-13.2%
16,N#CC1(c2ccccc2)CCN(C(=O)C2CCCN(CC(N)=O)C2)CC1 (stereo not given),61%
17,CCn1cc(-c2n[nH]c(=O)n2-c2ccc(OC)c(OC)c2)c(C)n1,41.4%
18,CN1CCc2c(C#N)c(NCc3cccnc3)n3cnnc3c2C1,53.2%
19,O=C(NCC1CC1)[C@@H]1CCO[C@@H]2CCN(Cc3ccc(F)cc3)C[C@H]21,-10.3%
20,Cc1n[nH]c2nc(-c3cccc(Cl)c3)cc(C(=O)O)c12,-1.99%
21,CCN1CCN(S(=O)(=O)c2cc(Cl)c(Cl)cc2C)CC1,61.8%
22,COc1ccc(Cl)cc1-n1c(COC(C)C)n[nH]c1=O,26.4%
23,CCc1nc(CN2CCC(C(=O)N(C)C)CC2)cs1,11.8%
24,CCC(C)Sc1ncc(-c2c(C#N)c(N)nc3c2COCC3)cn1 (stereo not given),29.9%
25,Cc1cccc(C(C)C)c1NC(=O)NCCN(C(C)C)C(C)C,56%
26,O=C1OCCN1CCSc1nnnn1CC(F)(F)F,42.4%
27,CN(C)c1nc(N)nc(CN2CCC(c3nc4ccccc4o3)CC2)n1,45.4%
28,COCC(=O)N1CCCn2c(CN3CCCC3=O)nnc2C1,-15.6%

row,Compound,INHIBITION
1,Cc1nc[nH]c1CNC1CC(=O)N(CCc2cccc(Cl)c2)C1 (stereo not given),53.9%
2,CCn1nc(C)c(CCN2CC3(CCOC3)CCC2=O)c1C (stereo not given),56.6%
3,Cc1cncc(C2CCCN(Cc3ccncc3)C2)n1 (stereo not given),60.4%
4,Cc1nn(C)cc1-c1ccnc(N(C)Cc2cccs2)n1,35.5%
5,O=C1NC(c2ccccc2)=N[C@@]12CC[C@@H]1CN(Cc3ccccc3)C[C@@H]12,-21.3%
6,COc1ccc(C)cc1-c1csc(N)c1C#N,1.86%
7,Cc1cnc(C(=O)N2C[C@H]3CN(Cc4cccnc4)C[C@H]3C2)cn1,-6.21%
8,Cc1ncc(C(=O)N2CC[C@@]3(O)CCN(C(=O)N(C)C)C[C@H]3C2)cn1,37.8%
9,Cc1nc(N2CCOCC2)sc1C(=O)NCC(C)(C)N1CCCCC1,-4.87%
10,CC(C)NC(=O)c1csc(NC2CC2)n1,13.9%
11,CC(Cn1cccn1)n1cnc2cccc(F)c2c1=O (stereo not given),30%
12,N#CC1(c2ccccc2)CCN(C(=O)C2CCCN(C(N)=O)C2)CC1 (stereo not given),30.5%
13,Cc1ccsc1CN(C)C(=O)Cn1nc(-c2ccc(F)cc2)oc1=O,22.1%
14,CC(=O)N[C@@H]1CN(Cc2nc3ccccc3[nH]2)C[C@H]1c1ccc(C)o1,39%
15,c1nc(N2CCCCC2Cn2cncn2)c2ccsc2n1 (stereo not given),45.8%
16,O=C1OCCN1CCSc1nnnn1C1CCOCC1,54.5%
17,COc1c(C2CCCN2c2ncnc3sccc23)c(C)nn1C (stereo not given),40%
18,CC(NC(=O)NCc1ccoc1)c1ccc2c(c1)CC(=O)N2 (stereo not given),-55.4%
19,O=C(C1CCN(c2nc3nc[nH]c(=O)c3s2)CC1)N1CCCCC1,37.4%
20,COC(C)(C)CNC(=O)c1cn(-c2cccc(Cl)c2F)nn1,18.7%
21,CCn1ccc2ccnc(CC3CN(C(=O)Cn4ccnc4C)C3)c21,6.26%
22,O=C(NCCn1ccnc1)N1CCN(Cc2ccco2)CC1,-37.7%
23,O=C(C1CC1)N(CCc1ccccc1)C1CCOC1 (stereo not given),-28.6%
24,O=C1NCCO[C@H]2CN(C(=O)Cc3ccco3)CC[C@@H]12,-2.26%
25,CCC(C)[C@H](NC(=O)c1cc(F)ccc1-n1cnnn1)C(=O)OC (stereo not given in full),46.1%
26,CCN(C)c1ncnc2c1CCN(Cc1ccncc1)CC2,38.3%
27,Cn1cc(NC(=O)c2cc3c(s2)CCCC3)cn1,-179%
